This is an account of results in PubChem BioAssay (NCI).

Structures are written as SMILES. The panel holds about 79,000 compounds, 15% with a hit somewhere; the sample as a whole holds those more often. A number with no mark means an inactive call. Active and inactive are the calls of the source. Cut-off read from the data, not from the text of the source: active = growth inhibition above about 70%; inactive = the rest. Where a SMILES comes first, the peptide text is derived from it. The star is where a group is joined. For = O=C*

Assay [1] can be described thus: NCI Yeast Anticancer Drug Screen. Data for the rad50 strain (AID 155).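 Note: 0% = growth of vehicle-only cultures of the same strain.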 The settings on record: S. cerevisiae rad50 strain growth inhibition; at 50.0 µM; stronger effect = higher value. Summed up: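 A DNA repair-deficient yeast mutant serves as the test organism; compound-induced growth inhibition is calculated against vehicle-treated cells.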
The nature of assay [2]: NCI Yeast Anticancer Drug Screen. Data for the mec2-1 strain (AID 157). The note with it: S. cerevisiae mec2-1 strain, at 50.0 µM, stronger effect = higher value. The essentials:
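mec2-1 yeast strain, carrying an alteration in DNA damage repair or cell cycle control, was exposed to compounds; growth inhibition was measured relative to vehicle-treated controls.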

Assay [3] is described as follows: NCI Yeast Anticancer Drug Screen. Data for the sgs1 mgt1 strain (AID 161).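 Note: 0% = growth of cultures given vehicle only.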 The note with it: S. cerevisiae sgs1 mgt1 strain, at 50.0 µM, stronger effect = higher value. Summed up: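 Percent growth inhibition was derived by comparing compound-exposed mutant yeast with vehicle-exposed cultures. The strain carries alterations in DNA damage repair.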
Assay [4] is described as follows: NCI Yeast Anticancer Drug Screen. Data for the cln2 rad14 strain (AID 165).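 Note: 0% = growth equal to vehicle treated cultures.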 The note with it: S. cerevisiae cln2 rad14 strain, at 50.0 µM, stronger effect = higher value. The essentials: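 Yeast carrying cln2 and rad14 alterations (cell cycle control and DNA damage repair) were exposed to compounds. Growth inhibition was measured against vehicle-treated controls.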
The nature of assay [5]: NCI Yeast Anticancer Drug Screen. Data for the bub3 strain (AID 167). The note with it: S. cerevisiae bub3 mutant strain, at 50.0 µM, stronger effect = higher value. Summed up:
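Inhibition values come from growth of compound-treated mutant yeast normalised to vehicle-treated controls.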

Assay [6] is described as follows: NCI Yeast Anticancer Drug Screen. Data for the mlh1 rad18 strain (AID 175). The note with it: S. cerevisiae mlh1 rad18 strain growth inhibition; at 50.0 µM; stronger effect = higher value. The essentials: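 Growth inhibition of the yeast strain was measured after compound exposure and expressed relative to vehicle-treated controls. The strain carries defined defects in DNA damage repair.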

Turning to `CSc1n[nH]c(NC(=O)c2ccccc2Br)n1`, the growth inhibition in assay [1] is 4.2%; in assay [2], -0.9%; in assay [3] it was 29.4%; in assay [4], -19.6%; in assay [5], 3.65%; in assay [6], 30.5%.
As for `CC(=O)/C(=C/n1ccc(=O)[nH]c1=S)C(=O)Nc1ccccc1`, the growth inhibition in assay [1] is -23.1%; in assay [2], -20.5%; in assay [3] it was -18.6%; in assay [4], 11.2%; in assay [5], -12.7%; in assay [6], -22.1%.
Turning to `CCOC(=O)C(=Cn1ccc(=O)[nH]c1=S)C(=O)OCC`, the growth inhibition is -4.6% in assay [1]; -31.1% in assay [2]; -23.9% in assay [3]; 9.35% in assay [4]; -11.6% in assay [5]; -10.3% in assay [6].
On to `O=C(/C=C\c1ccc(/C=C\C(=O)c2ccccc2O)cc1)c1ccccc1O`, for which the growth inhibition in assay [1] was 8.5%; in assay [2], -13.3%; in assay [3] it was -8.75%; in assay [4], -3.75%; in assay [5] it was 22.2%; in assay [6], -23.3%.
`COc1cccc2c(=O)c3c(oc12)CCC(C)C3` (stereo not given): the growth inhibition in assay [1] is -10.6%; in assay [2] it was 4.35%; in assay [3], 5.85%; in assay [4] it was -35.7%; in assay [5] it was -14.8%; in assay [6] it was -9.4%.
Turning to `O=c1oc2ccc3ccccc3c2c2c1CCCCC2`, the growth inhibition is -13.9% in assay [1]; -4.05% in assay [2]; -14.8% in assay [3]; -22.1% in assay [4]; -8.05% in assay [5]; -26.5% in assay [6].
Regarding `CNC(=O)CC(=O)NC`, the growth inhibition in assay [1] was -20.4%; in assay [2] it was -9.55%; in assay [3], -16.9%; in assay [4], 6.15%; in assay [5], 8.2%; in assay [6], -10.1%.
For the molecule `Nc1nc(N)c2c(n1)CCC(CNc1ccc(C(=O)NC(CCC(=O)O)C(=O)O)cc1)C2` (stereo not given), the growth inhibition was 23.6% in assay [1]; 30.6% in assay [2]; 38.3% in assay [3]; 40.2% in assay [4]; -3.8% in assay [5]; 29.7% in assay [6].
On to `O=C(CSc1nc2ccccc2c2ccccc12)c1ccccc1`, for which the growth inhibition is 9.25% in assay [1]; -42.5% in assay [2]; -4.4% in assay [3]; -52% in assay [4]; -42.8% in assay [5]; 12.8% in assay [6].
In the case of `COc1ccc(CCN2C(CC(=O)c3ccccc3)CCCC2CC(=O)c2ccccc2)cc1` (stereo not given), the growth inhibition was -29.6% in assay [1]; -29.1% in assay [2]; -23.8% in assay [3]; -0.8% in assay [4]; -17.5% in assay [5]; -18.7% in assay [6].
On to `O=C(O)/C=C(/Oc1ccccc1)c1ccccc1`, for which the growth inhibition is -12.3% in assay [1]; -7.7% in assay [2]; -7.95% in assay [3]; -8.7% in assay [4]; -19.8% in assay [5]; -3.55% in assay [6].
Take `Cc1cc(C)c(C(=O)c2cccc(Cl)c2)c(C)c1`: the growth inhibition in assay [1] was -13%; in assay [2], 4.7%; in assay [3] it was 5.55%; in assay [4] it was -56.9%; in assay [5], 34.4%; in assay [6] it was 22%.
For `O=C1C=C(Nc2cc(Cl)ccc2Cl)c2ccccc2C1=O`, the growth inhibition is 9.75% in assay [1]; 4.25% in assay [2]; -8.8% in assay [3]; 6.8% in assay [4]; 15.2% in assay [5]; 32.5% in assay [6].
On to `Cc1cc(N/N=C/c2ccc(Cl)cc2)c2cc3c(cc2n1)OCO3`, for which the growth inhibition was 24.2% in assay [1]; -4.5% in assay [2]; -7% in assay [3]; 1.6% in assay [4]; 27.5% in assay [5]; 14.7% in assay [6].
As to `CSCCC(NC(=O)C(Cc1ccccc1)NC=O)C(=O)O` (stereo not drawn) (For-Phe-Met-OH; configuration not given here), the growth inhibition in assay [1] was -12.1%; in assay [2], -26.9%; in assay [3], -10.5%; in assay [4], 5.7%; in assay [5], 19.4%; in assay [6], -11.5%.
Take `CCCN(CCC)S(=O)(=O)c1ccc(NC(=O)Oc2ccccc2OC)cc1`: the growth inhibition in assay [1] was 41.6%; in assay [2], 3.8%; in assay [3], 31.8%; in assay [4] it was 20.6%; in assay [5], -7.3%; in assay [6], 22.3%.
Consider `O=C(O)/C(=C/C=C/c1ccccc1)c1csc(-c2nc(/C(=C\C=C\c3ccccc3)C(=O)O)cs2)n1`, for which the growth inhibition in assay [1] was 22%; in assay [2], 13.3%; in assay [3], 19.4%; in assay [4], 16.9%; in assay [5], 19.1%; in assay [6] it was 9.15%.
For the molecule `N#Cc1ccc(/C=N\NC(=O)CCSCCC(=O)N/N=C/c2ccc(C#N)cc2)cc1`, the growth inhibition in assay [1] is 13.2%; in assay [2], 24.9%; in assay [3], 7.65%; in assay [4], 18.4%; in assay [5], 13.1%; in assay [6] it was 7.45%.
Turning to `COc1ccc(/C=N\NC(=O)N/N=C/c2ccc(OC)c(Br)c2)cc1Br`, the growth inhibition in assay [1] was 44.3%; in assay [2] it was 39.7%; in assay [3], 44.6%; in assay [4], 49.5%; in assay [5], 39.2%; in assay [6], 71.7% (active).
Turning to `CCCCCCCCCCCCSC(=O)NCCC`, the growth inhibition in assay [1] was -3.75%; in assay [2], -2.05%; in assay [3] it was 1.6%; in assay [4] it was 0.05%; in assay [5], 3.45%; in assay [6], 1.4%.
As for `O=C1c2c(-c3ccccc3)ccc(-c3ccccc3)c2C(=O)c2c(-c3ccccc3)ccc(-c3ccccc3)c21`, the growth inhibition was -4.4% in assay [1]; -3.4% in assay [2]; 2.3% in assay [3]; -6.8% in assay [4]; -2.6% in assay [5]; -13.6% in assay [6].
With `NS(=O)(=O)c1ccc(C(=O)O)s1`, the growth inhibition in assay [1] is -12.1%; in assay [2], -11.2%; in assay [3], -10.3%; in assay [4], -11%; in assay [5] it was 11.6%; in assay [6], -18.1%.
With `NC(=O)c1csc(N)n1`, the growth inhibition in assay [1] is 4.4%; in assay [2], 3.95%; in assay [3], 0%; in assay [4], 3.55%; in assay [5], 9.3%; in assay [6], -7.7%.
In the case of `Cc1c(Cl)cccc1NC(=O)Nc1ccccc1`, the growth inhibition in assay [1] is -1.35%; in assay [2], 3.3%; in assay [3], -6.25%; in assay [4], -8.1%; in assay [5], 4.1%; in assay [6], 7.65%.
For `COC1C(=O)c2ccccc2N1C(C)=O` (stereo not given), the growth inhibition in assay [1] was 7.85%; in assay [2], -2.25%; in assay [3], -7.6%; in assay [4], -18.2%; in assay [5] it was -6.85%; in assay [6], 1.15%.
As for `Cc1cc2ccc(OC(=O)c3ccc(N=C(N)N)cc3)cc2oc1=O`, the growth inhibition in assay [1] is -8.95%; in assay [2], 4.3%; in assay [3], -29.6%; in assay [4] it was -47.8%; in assay [5] it was -24.6%; in assay [6], 13.7%.
`COC(=O)C1=NNC(c2ccc(C)cc2)C1` (stereo not given): the growth inhibition in assay [1] is 1.75%; in assay [2], -2.25%; in assay [3], -0.95%; in assay [4], -0.3%; in assay [5], -16%; in assay [6], 2.85%.
Take `C1#CCSCC#CCSC1`: the growth inhibition was 14.2% in assay [1]; 3.4% in assay [2]; 11.1% in assay [3]; 24.2% in assay [4]; 40% in assay [5]; 24% in assay [6].
As to `CCNC(=S)Nc1ccc(Cl)cc1`, the growth inhibition in assay [1] is 27.2%; in assay [2], 40.4%; in assay [3], 39%; in assay [4] it was -6.1%; in assay [5], 53.4%; in assay [6] it was 35.8%.
Take `NC(=O)C(=O)CC(=O)c1ccccc1NC1=CC(=O)C(=O)c2ccccc21`: the growth inhibition was 41% in assay [1]; 29.1% in assay [2]; 20.4% in assay [3]; 30.4% in assay [4]; 36.4% in assay [5]; 37.5% in assay [6].
Regarding `O=C(O)CSc1ncnc2nc[nH]c12`, the growth inhibition in assay [1] was 1.6%; in assay [2] it was -30.2%; in assay [3], 1.9%; in assay [4], 27.6%; in assay [5] it was -5.25%; in assay [6] it was -12.9%.
Regarding `O=Cc1ccc(/C=C2\NC(=O)NC2=O)cc1`, the growth inhibition in assay [1] was -6.25%; in assay [2], -7.9%; in assay [3], -26.9%; in assay [4] it was -0.05%; in assay [5] it was -9.3%; in assay [6], -5.55%.
Regarding `CCOC(=O)c1sc(SSc2nc(C)c(C(=O)OCC)s2)nc1C`, the growth inhibition in assay [1] was -4.4%; in assay [2], -4.7%; in assay [3], 2.7%; in assay [4] it was 12.9%; in assay [5], 4.75%; in assay [6], 10.1%.
As for `CC/C(CC(C)CC)=N\O` (stereo not given), the growth inhibition is -17.4% in assay [1]; -18.2% in assay [2]; -23.4% in assay [3]; 12.5% in assay [4]; -4.55% in assay [5]; -5.75% in assay [6].
With `CC(=O)OCC1OC2OC(C)(C)OC2C2OC(C)(C)OC12` (stereo not given), the growth inhibition in assay [1] is -13.5%; in assay [2], 5.35%; in assay [3] it was 19.2%; in assay [4], -4.65%; in assay [5] it was -7.65%; in assay [6] it was -12.8%.
In the case of `CCC(SC(C)=O)C(=O)O` (stereo not given), the growth inhibition was 13% in assay [1]; -16.1% in assay [2]; 2.65% in assay [3]; 14.4% in assay [4]; -2.05% in assay [5]; 9.5% in assay [6].
For `CC1C2(C)OC(=N)C(C#N)(C(c3ccccc3)O2)C1(C#N)C#N` (stereo not given), the growth inhibition was 8.7% in assay [1]; -5.15% in assay [2]; -13.4% in assay [3]; 6.25% in assay [4]; -3.2% in assay [5]; -23.6% in assay [6].
Turning to `Nc1ccccc1/C=C/c1ccnc2ccccc12`, the growth inhibition is 3.7% in assay [1]; 2.55% in assay [2]; 23.6% in assay [3]; 10.2% in assay [4]; -18.1% in assay [5]; 47.8% in assay [6].
Turning to `CC(=O)N=C1N(/C=C2\C(=O)Oc3ccccc3C2=O)C(=O)/C(=C/c2ccc(OC(C)=O)cc2)N1C`, the growth inhibition is -9.55% in assay [1]; -17% in assay [2]; -14.9% in assay [3]; 12.9% in assay [4]; 1.05% in assay [5]; 0.75% in assay [6].
On to `O=C1CC(c2ccccc2)Oc2ccccc21` (stereo not given), for which the growth inhibition is -24.5% in assay [1]; -58.1% in assay [2]; -16.8% in assay [3]; 8.2% in assay [4]; -25.2% in assay [5]; -24.1% in assay [6].
